Test results taken from PubChem BioAssay (NCI).
This is part of a sample that, as a whole, favours compounds with a hit. Of some 79,000 tested, about 15% had one in any assay. No stated cut-off is given here; in the data, active means growth inhibition above about 70%; inactive means the rest.

Legend:
[1] = NCI Yeast Anticancer Drug Screen. Data for the rad50 strain (AID 155);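 further: 0% = growth of vehicle-only cultures of the same strain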; details: S. cerevisiae rad50 strain growth inhibition; at 50.0 µM; stronger effect = higher value
How it was run: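 Inhibition values express reduced yeast growth in compound-treated cultures relative to vehicle-treated controls.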

[2] = NCI Yeast Anticancer Drug Screen. Data for the mec2-1 strain (AID 157); details: S. cerevisiae mec2-1 strain, at 50.0 µM, stronger effect = higher value
How it was run: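 Test agents were screened against the mec2-1 yeast strain, with defined DNA repair or cell cycle alteration. Growth was scored as inhibition against vehicle-only controls.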

[3] = NCI Yeast Anticancer Drug Screen. Data for the sgs1 mgt1 strain (AID 161);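 further: 0% = growth of cultures given vehicle only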; details: S. cerevisiae sgs1 mgt1 strain, at 50.0 µM, stronger effect = higher value
How it was run: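 Test agents were incubated with a DNA-repair-mutant yeast strain. Growth was then read and compared against vehicle-treated controls.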

[4] = NCI Yeast Anticancer Drug Screen. Data for the cln2 rad14 strain (AID 165);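 further: 0% = growth equal to vehicle treated cultures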; details: S. cerevisiae cln2 rad14 strain, at 50.0 µM, stronger effect = higher value
How it was run: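 Growth of compound-exposed yeast (cln2 rad14 genotype) measured and expressed as inhibition relative to vehicle.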

[5] = NCI Yeast Anticancer Drug Screen. Data for the bub3 strain (AID 167); details: S. cerevisiae bub3 mutant strain, at 50.0 µM, stronger effect = higher value
How it was run: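 Steps: expose the mutant yeast strain to compound; grow alongside vehicle-treated cultures; measure growth; express inhibition against the vehicle cultures.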

[6] = NCI Yeast Anticancer Drug Screen. Data for the mlh1 rad18 strain (AID 175); details: S. cerevisiae mlh1 rad18 strain growth inhibition; at 50.0 µM; stronger effect = higher value
How it was run: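 In this whole-cell yeast screen, a strain with altered DNA damage repair is challenged with compound, and its growth is measured against matched vehicle-treated controls.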

Measured: growth inhibition

O=c1[nH]cnc2c1ncn2CCCCO
inactive: [1] -0.15% | [2] -5.25% | [3] 1.6% | [4] 2.7% | [5] -0.05% | [6] 10.4%

CCCC(=O)OCc1ccc(Cl)c(Cl)c1
inactive: [1] 21.6% | [2] 16% | [3] 9.45% | [4] 8% | [5] 9.15% | [6] -3.85%

CC(=O)OCC1OC(n2ncnc2CI)C(OC(C)=O)C(OC(C)=O)C1OC(C)=O (stereo not given)
inactive: [1] 36.5% | [2] 8.35% | [3] 13.6% | [4] 16.9% | [5] 4.15% | [6] 21.5%

Nc1cc(=O)[nH]c(NCCCC(N)C(=O)O)n1 (stereo not given)
inactive: [1] 5.95% | [2] 8.8% | [3] 6.55% | [4] -15.7% | [5] 0.85% | [6] 8.9%

CC1NCCC(CC(=O)O)C1CC(=O)O (stereo not given)
inactive: [1] -7.55% | [2] -26% | [3] 1.75% | [4] -41.1% | [5] -26.8% | [6] -10.3%
